Source: PubChem BioAssay
This is a sample that favours compounds with a hit; in the whole collection about 1.2% have one here.
Y pestis TopoI: Yersinia pestis topoisomerase I inhibitors, primary screen, biochemical, cleavage product accumulation, plate reader, single point; DNA topoisomerase I (Yersinia pestis CO92); Y. pestis Topo-I cleavage product accumulation; activity, % at 10 µM; 360,000 tested, 0.064% active; in the data active = activity above about 50%, passing the limit was not always enough
TcdB GH inh: TcdB glycohydrolase inhibitors, primary screen, biochemical, single point, plate reader; 350,000 tested, 0.24% active; TcdB glycohydrolase enzymatic assay; inhibition, % at 9.99 µM; AID 652162, 2013; Toxin B (Clostridioides difficile), P18177; in the data active = inhibition above about 10%
Target sequence (P18177 whole entry, looked up): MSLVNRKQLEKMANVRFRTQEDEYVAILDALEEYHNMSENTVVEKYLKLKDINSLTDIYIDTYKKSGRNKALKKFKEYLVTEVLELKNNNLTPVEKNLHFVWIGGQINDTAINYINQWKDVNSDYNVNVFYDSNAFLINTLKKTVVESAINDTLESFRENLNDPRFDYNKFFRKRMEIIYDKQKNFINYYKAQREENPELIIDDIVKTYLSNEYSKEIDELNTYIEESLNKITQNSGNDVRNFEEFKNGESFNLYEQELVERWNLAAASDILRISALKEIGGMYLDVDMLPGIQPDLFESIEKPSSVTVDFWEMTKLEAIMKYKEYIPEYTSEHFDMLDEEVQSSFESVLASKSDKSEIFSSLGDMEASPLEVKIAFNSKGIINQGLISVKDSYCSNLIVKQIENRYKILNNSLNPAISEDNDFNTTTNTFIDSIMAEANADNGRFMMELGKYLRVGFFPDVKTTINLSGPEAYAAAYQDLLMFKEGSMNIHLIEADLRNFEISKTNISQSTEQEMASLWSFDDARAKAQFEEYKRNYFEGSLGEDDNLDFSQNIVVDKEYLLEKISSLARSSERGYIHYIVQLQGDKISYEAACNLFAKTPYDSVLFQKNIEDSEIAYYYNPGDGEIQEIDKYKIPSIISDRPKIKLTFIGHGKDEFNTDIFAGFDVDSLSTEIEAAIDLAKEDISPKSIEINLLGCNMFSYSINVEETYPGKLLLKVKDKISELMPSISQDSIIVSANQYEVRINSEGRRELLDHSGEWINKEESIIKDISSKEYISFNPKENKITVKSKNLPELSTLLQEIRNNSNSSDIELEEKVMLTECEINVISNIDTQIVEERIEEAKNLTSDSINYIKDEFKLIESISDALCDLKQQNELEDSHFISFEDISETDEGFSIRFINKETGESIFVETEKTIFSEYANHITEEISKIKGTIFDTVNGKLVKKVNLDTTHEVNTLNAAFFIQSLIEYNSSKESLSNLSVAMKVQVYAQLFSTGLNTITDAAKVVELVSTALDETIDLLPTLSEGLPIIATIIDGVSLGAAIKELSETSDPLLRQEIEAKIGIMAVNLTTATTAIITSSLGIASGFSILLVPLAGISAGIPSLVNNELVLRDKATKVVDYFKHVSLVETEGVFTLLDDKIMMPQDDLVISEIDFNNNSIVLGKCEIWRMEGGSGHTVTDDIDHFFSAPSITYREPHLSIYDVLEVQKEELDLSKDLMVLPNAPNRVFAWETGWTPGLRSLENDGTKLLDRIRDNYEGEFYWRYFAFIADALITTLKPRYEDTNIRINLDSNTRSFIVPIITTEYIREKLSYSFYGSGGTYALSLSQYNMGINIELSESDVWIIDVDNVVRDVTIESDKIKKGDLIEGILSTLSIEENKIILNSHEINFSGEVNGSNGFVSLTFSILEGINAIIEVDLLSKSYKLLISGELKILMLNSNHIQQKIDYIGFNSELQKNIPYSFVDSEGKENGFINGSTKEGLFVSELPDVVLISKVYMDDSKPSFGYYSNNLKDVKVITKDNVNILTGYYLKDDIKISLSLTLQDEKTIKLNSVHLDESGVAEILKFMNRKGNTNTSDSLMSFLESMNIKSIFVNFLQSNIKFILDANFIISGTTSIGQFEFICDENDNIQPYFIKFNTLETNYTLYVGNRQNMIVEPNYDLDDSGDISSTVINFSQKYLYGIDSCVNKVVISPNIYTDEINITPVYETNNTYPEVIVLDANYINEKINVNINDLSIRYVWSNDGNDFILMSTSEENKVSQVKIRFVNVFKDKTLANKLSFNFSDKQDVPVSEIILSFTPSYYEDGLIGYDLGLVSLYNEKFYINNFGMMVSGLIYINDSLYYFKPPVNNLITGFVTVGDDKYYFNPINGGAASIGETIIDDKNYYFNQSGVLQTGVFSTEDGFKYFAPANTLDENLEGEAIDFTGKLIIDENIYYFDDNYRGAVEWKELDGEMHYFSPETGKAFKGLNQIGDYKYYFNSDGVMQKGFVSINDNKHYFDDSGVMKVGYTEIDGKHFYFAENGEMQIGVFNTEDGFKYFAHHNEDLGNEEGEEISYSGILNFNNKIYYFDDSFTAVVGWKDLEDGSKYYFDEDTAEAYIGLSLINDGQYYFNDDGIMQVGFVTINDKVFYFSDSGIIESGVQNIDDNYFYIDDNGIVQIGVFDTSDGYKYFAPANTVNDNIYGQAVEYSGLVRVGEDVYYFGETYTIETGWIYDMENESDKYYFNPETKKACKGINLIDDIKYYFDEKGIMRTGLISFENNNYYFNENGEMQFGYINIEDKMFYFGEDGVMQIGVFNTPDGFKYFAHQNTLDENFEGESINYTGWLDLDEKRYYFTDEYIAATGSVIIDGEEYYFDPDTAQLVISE
Mtb BioA inh: M. tuberculosis BioA enzyme inhibitors, primary screen, biochemical, plate reader, single point, HTS. AID 602481, 2012. 360,000 tested, 0.096% active. inhibition, % at 9.99 µM. 7,8-diaminopelargonic acid synthase BioA (Mycobacterium tuberculosis). purified M. tuberculosis BioA enzyme; in the data active = inhibition above about 40%
PfHsp40 rescue: rescue of yeast from PfHsp40 toxicity, primary screen, S. cerevisiae, ATP luminescence; S. cerevisiae expressing PfHsp40, growth rescue; growth rescue, % at 12.5 µM; 340,000 tested, 0.68% active; AID 504582, 2011; in the data active = growth rescue above about 28%, passing the limit was not always enough;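 note: yeast W303a lacking pdr1 and pdr3 grown in galactose medium; growth measured after three days at 30 °C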
Vc quorum ag: inducers of Vibrio cholerae quorum light production without autoinducers, primary screen, BH1578 luxS cqsA deficient, single point; V. cholerae BH1578 lux reporter, luminescence, 6 h; activation, % at 18.7 µM; 350,000 tested, 0.16% active; in the data active = activation mostly above about 9.7%, no sharp cut-off
VHR inh abs: VHR1 phosphatase inhibitors, primary screen, biochemical, absorbance, uHTS; Dual specificity protein phosphatase 3 (Homo sapiens), P51452; recombinant VHR phosphatase, pNPP absorbance; inhibition, % at 13.3 µM; 290,000 tested, 0.52% active; in the data active = inhibition above about 50%
* hit, by the source's call; i = inactive; u = inconclusive; x = not tested or not shown.

SMILES	Y pestis TopoI	TcdB GH inh	Mtb BioA inh	PfHsp40 rescue	Vc quorum ag	VHR inh abs
COc1ccc(N2CCN(C(=O)c3ccc(Br)cc3)CC2)c([N+](=O)[O-])c1	-5	0	x	0	i	19
COc1ccc(Cl)c(CNC[C@H]2O[C@@H](n3cnc(C(N)=O)n3)[C@H](O)[C@@H]2O)c1	-1	1	-1	0	1	x
O=C(N1CCN(c2ccccc2)CC1)C(F)(F)C(F)F	-1	0	0	0	2	52*
CSc1ccccc1OCc1cc(C(=O)NCC(C)Oc2cccnc2)no1 (stereo not drawn)	16	1	-1	x	i	x
O=C(NOC(=O)c1ccccc1)c1ccccc1	-1	1	0	239*	-1	13
O=C(CNC(=O)c1ccc(Br)o1)NCc1ccc(Cl)cc1Cl	3	-3	-1	52*	-5	5
O=C(CN(c1cccc(Br)c1)S(=O)(=O)c1ccccc1)N/N=C/c1cc([N+](=O)[O-])ccc1O	-16	0	2	247*	i	x
COc1ccc(-c2ccc3c(c2)[C@H]2[C@H](CCN2C(=O)C2CC2)[C@H](CO)N3C)cc1	x	0	1	x	x	x
COC1CCCN(Cc2c(C(=O)N3CCc4ccccc4C3)nc3ccc(Cl)cn23)C1 (stereo not drawn)	17	0	1	2	12	28
CC(=O)c1cnn(-c2ccccc2)c1C	2	1	x	-1	i	2
COc1ccc(CNC(=O)c2cccs2)cc1	1	x	3	-2	i	3
Cc1c(-n2c(O)c(C3=c4ccccc4=NC3=O)sc2=S)c(=O)n(-c2ccccc2)n1C	1	18*	x	0	i	15
O=S(=O)(Oc1ccccc1/C=N/n1cnnc1)c1ccccc1	-1	20*	x	1	0	15
Cc1cccc(NCC(=O)N/N=C\c2ccccn2)c1	-13	x	x	1	0	23
COc1ccc(/C=N/NC(=S)SC)cc1OC	-1	1	x	1	x	-7
COc1ccc(CN2C(=O)C(Cc3ccccc3)Nc3ncnc(N4CCOCC4)c32)cc1 (stereo not drawn)	12	-1	0	45*	i	x
COC(CNC(=O)c1ccc2nc(-c3cccs3)c(-c3cccs3)nc2c1)OC	9	0	-1	1	0	5
Cc1nc(SCc2ccccc2)nc2c1CCC2	21	-1	3	0	0	-3
CNC(=O)C[C@@H]1CC[C@@H]2[C@H](COC[C@H](O)CN2C(=O)c2ccccn2)O1	x	1	2	x	x	x
O=C(C[C@@H]1C=C[C@H](NC(=O)C2CCOCC2)[C@@H](CO)O1)NCc1ccncc1	x	0	1	x	x	x
Cn1cc(/C=C(\C#N)C(=O)Nc2ncc(Cc3cccc(Cl)c3)s2)c2ccccc21	x	x	x	x	x	18
OCCOCCn1c(CCNc2nc(-c3ccc(Cl)cc3)cs2)nc2cc(Cl)c(Cl)cc21	-11	1	-2	-1	1	x
Cc1cc(C(=O)Nc2cc(Br)ccc2O)on1	-1	0	1	-3	i	53*
CC1Cc2ccccc2N1C(=S)NC(=O)c1cccc(Br)c1 (stereo not drawn)	-1	x	x	146*	-3	-3
Cc1cccn2c(=O)c3c(nc12)N1CCCCC1C1(C3)C(=O)N(C)C(=O)N(C)C1=O (stereo not drawn)	6	0	-2	x	i	3
SMILES	Y pestis TopoI	TcdB GH inh	Mtb BioA inh	PfHsp40 rescue	Vc quorum ag	VHR inh abs
Cc1nc2c(Cl)cc(Cl)cc2[nH]1	1	x	x	33*	i	19
O=C(NCCCN1CCCC1)c1ccc2c(c1)N(Cc1ccccc1F)C(=O)c1ccccc1S2(=O)=O	-17	0	0	-1	0	51*
COc1cccc(-c2sc3ccccc3c2-c2ccc(OCCN3CCCC3)cc2)c1	-18	1	-2	u	5	x
CCc1nc(SCC(=O)N2CCN(c3ccccc3)CC2)c2c(=O)n(C)c(=O)n(C)c2n1	x	x	x	x	x	16
Cc1cc(CNC(=O)[C@H](C)[C@@H]2C[C@@]2(C)[C@@H](NC(=O)OCc2ccccc2)c2ccccc2)nn1C	33	1	-2	0	0	15
O=S(=O)(NC1CCCCC1N1CCC(O)CC1)c1ccccc1 (stereo not drawn)	3	0	-2	-2	-1	58*
COc1cc(S(=O)(=O)NC2CCCCC2C)ccc1F (stereo not drawn)	9	0	2	98*	i	2
CCCCCc1ccc(OCCC[n+]2ccccc2)c(CCCCC)c1	-18	4	x	6	-1	-2
CCC(C)c1ccc(C(C)NC(=S)NCc2ccc(F)cc2)cc1 (stereo not drawn)	23	1	-1	-1	0	2
COc1ccc(NC(=S)N(CCc2ccncc2)C(C)C)cc1Cl	1	1	1	x	0	x
CC(C)CC(=O)N1CCN(Cc2ccc(Br)cc2)CC1	7	11*	-1	-1	0	4
CCCCn1ccnc1C	6	1	0	1	-1	58*
CCc1ccc(NC(=O)CSc2nncn2-c2cccnc2)cc1	5	-1	1	0	0	56*
CN1CC(=O)N/C1=N\C(=O)Nc1ccc(O)cc1	6	13*	0	-1	i	x
CCCCN(C)c1c(N2CCC(C(=O)OCC)CC2)c(=O)c1=O	-10	1	5	14	0	20
COC(=O)[C@@]12CCCCN1[C@H](c1ccc(-c3ccccc3)c(OC)c1)[C@H]1C(=O)N(C)C(=O)[C@H]12	5	12*	-2	11	i	x
CCC(=O)c1ccc(N2CCN(S(=O)(=O)c3ccccc3)CC2)c(F)c1	-1	2	x	-1	i	25
N#Cc1nc(COc2ccccc2Cl)oc1NCc1ccc(F)cc1	0	1	-4	1	0	4
O=[N+]([O-])c1ccc(/C=C/c2ccc3ccccc3n2)cc1	0	10*	-1	0	2	41
Cc1cccc(CSC2=NCCN2C(=O)c2ccc(S(=O)(=O)N(C)C)cc2)c1	21	0	x	0	0	22
O=C1CC(c2ccc(OCCCCCOc3ccc(C4CC(=O)NC4=O)cc3)cc2)C(=O)N1 (stereo not drawn)	-5	-2	0	-1	0	16
CNC(=O)NC(=O)CSc1ccc(S(=O)(=O)N2CCOCC2)cn1	2	3	-2	33*	1	x
CCOC(=O)N1CCC(c2cc(=O)n3[nH]c(-c4ccccc4)cc3n2)CC1	2	24*	-1	0	0	15
Cc1cc(O)ccc1NC(=O)c1ccccc1	2	12*	x	0	-2	-12
Cn1c(CC2C(=O)Nc3ccc(Br)cc32)nc2ccccc2c1=O (stereo not drawn)	-6	3	1	0	0	-4
